Screening results: PubChem, National Center for Advancing Translational Sciences (NCATS)
FLuc inh: blocks purified firefly luciferase enzyme activity | hit rate 2.5% among 76,000 | purified P. pyralis luciferase, luminescence, biochemical | AID 1347043 | Potency, µM (series often up to 115 µM), actives largely listed as inhibitors | P08659; further: nearly all actives have a fitted effect of over 65% in size
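Inhibitors were tested against purified firefly luciferase in a biochemical, low-substrate format (both substrates at 10uM) and luminescence measured with a CCD imager.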
GPT2 inhibitor: GPT2 alanine aminotransferase inhibition | Recombinant GPT2, coupled pyruvate oxidase/HRP Amplex Red fluorescence | Potency, µM (series often up to 57.7 µM), inactives show at the top dose activity change, negative = inhibition, actives largely listed as inhibitors | hit rate 0.25% among 100,000; further: nearly all actives have a fitted effect of over 60% in size
Target sequence (Q8TD30 whole entry, looked up): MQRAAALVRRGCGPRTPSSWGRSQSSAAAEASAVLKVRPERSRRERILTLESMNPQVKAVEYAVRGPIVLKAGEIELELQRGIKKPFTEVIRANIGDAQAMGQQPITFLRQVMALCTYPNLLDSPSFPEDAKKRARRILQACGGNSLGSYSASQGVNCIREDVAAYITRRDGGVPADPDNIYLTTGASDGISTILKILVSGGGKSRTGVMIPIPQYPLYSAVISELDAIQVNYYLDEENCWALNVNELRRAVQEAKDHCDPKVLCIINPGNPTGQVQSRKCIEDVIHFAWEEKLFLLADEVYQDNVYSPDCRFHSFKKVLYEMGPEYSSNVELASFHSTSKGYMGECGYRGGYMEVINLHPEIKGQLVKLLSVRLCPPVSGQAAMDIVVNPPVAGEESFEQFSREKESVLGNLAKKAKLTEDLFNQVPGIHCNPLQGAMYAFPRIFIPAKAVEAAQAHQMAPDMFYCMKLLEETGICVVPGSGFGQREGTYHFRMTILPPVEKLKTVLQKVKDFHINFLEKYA
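Fluorescence read-out: pyruvate from GPT2 turnover coupled to pyruvate oxidase, HRP and Amplex Red (0.2mM ThPP, 0.2U/mL PO and HRP, 50uM Amplex final). Substrates 250uM a-KG, 2mM L-alanine; enzyme 10ng/uL; 30 min RT.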
HEK cytotox: kills HEK 293 cells | hit rate 6.6% among 94,000 | Potency, µM (doses to about 115 µM), without a hit: at the top dose activity change, negative = cytotoxicity, hits mostly inhibitors | AID 1345083 | HEK 293 viability, ATP luminescence (CellTiter-Glo), 48-72 h; further: nearly all actives have a fitted effect of over 60% in size
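250 HEK 293 cells/well; compound by pintool; incubated 48 or 72 hr at 37 degree Celsius; CellTiter-Glo added, 10 min RT, luminescence imaged.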
3T3 cytotox: NIH 3T3 cell cytotoxicity; Potency, µM (highest dose often 96.7 µM), for inactives: at the highest dose activity change, negative = cytotoxicity, usual class: inhibitors; NIH 3T3 viability, CellTiter-Glo ATP luminescence, 48-72 h; hit rate 4.3% among 94,000; further: nearly all actives have a fitted effect of over 55% in size
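First NIH 3T3 cells are plated at 400 cells/well; next compound is pinned in; then plates incubate 48 or 72 hr at 37 °C; finally CellTiter-Glo is added and luminescence read after 10 min.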
hNpr1 antagonist: human Npr1 receptor antagonism; P16066; HEK293 hNpr1 GloSensor cGMP, ANP-stimulated luminescence; Potency, µM (doses to about 46.3 µM), for the others: at the highest dose activity change, negative = inhibition, usual class: inhibitors; hit rate 1.6% among 76,000; AID 1347048; calls by dose curve; further: nearly all actives have a fitted effect of over 60% in size
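HEK293 cells stably expressing human Npr1 and cGMP GloSensor pGS-40F, loaded 2 h with 2% GloSensor reagent, given compound 30 min at room temperature. Luminescence read before and 20 min after 0.1 nM hNppA.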
* hit, by the source's call; i = inactive; ? = inconclusive; · = not tested or not shown; [ ] = remark or other dose. Shown are actives, neighbours in structure and some others; about 10% of the full set was active somewhere. Unless noted, the call rests on the fitted dose curve; in most records, active means well fitted curve in the direction sought with a large enough effect; inconclusive means small, poorly fitted or top-dose-only effect, or another doubt; inactive means no such curve, though single readings can be large; an effect the other way counts as inactive or inconclusive. On the % scale 0 is the no-effect control and ±100 the full control effect; potency means the concentration at half of the fitted maximal effect.

SMILES | FLuc inh | GPT2 inhibitor | HEK cytotox | 3T3 cytotox | hNpr1 antagonist
COc1cc2c(cc1OC1CCCC1)NC(=O)C21CCN(C(=O)c2cccc(O)c2)CC1 | i | -4.5%[88.5 µM] | 79.4µM* | ? | -22.1%[70.6 µM]
CC[C@H]1CN2CC[C@H]1C[C@@H]2CNS(=O)(=O)c1ccc2ccccc2c1 | i | i | ? | -14.3%[174 µM] | 1.0%[70.6 µM]
COc1ccc(-c2cc([C@H]3CN4CC[C@H]3C[C@@H]4CNS(=O)(=O)c3cccs3)n(C)n2)cc1OC | i | 1.9% | ? | ? | -0.4%
O=C1NC2(CCN(Cc3cccnc3)C2)COc2ccccc21 (centres undefined) | i | i | 79.4µM* | 35.5µM* | 5.6%[70.6 µM]
CCCNC(=O)OC[C@H]1C[C@@H]2CCN1C[C@@H]2c1cc(-c2cccs2)nc(C)n1 | i | -3.6%[88.5 µM] | 112µM* | ? | 0.2%[70.6 µM]
COc1ccc(C(=O)N2CC3(CCN(C)CC3)c3cc(OC)c(OCc4ccccc4)cc32)cn1 | i | -6.4% | 79.4µM* | ? | 4.5%
CC1CCN(C[C@H]2CN3CC[C@H]2C[C@@H]3CNS(C)(=O)=O)CC1 | i | -5.7%[88.5 µM] | -4.1%[172 µM] | -12.6%[174 µM] | -3.4%[70.6 µM]
CC(C)CN1Cc2ccccc2-n2ccnc2C12CCN(C(=O)c1ccccc1F)CC2 | i | i | -27.4% | -6.7% | 3.4%
O=C(NC[C@H]1C[C@@H]2CCN1C[C@@H]2CN1CCN(c2ccc(F)cc2)CC1)Nc1ccsc1 | i | i | 79.4µM* | ? | 0.6%
CCOC(=O)[C@H]1CN(S(=O)(=O)Cc2ccccc2)[C@]2(C)C(=O)N(CC3CC3)c3ccccc3[C@H]12 | · | -4.0%[27.3 µM] | ? | ? | ·
CC(=O)NC[C@H]1C[C@@H]2CCN1C[C@@H]2c1cc(-c2ccc3ccccc3c2)nn1C | ? | 3.2%[88.5 µM] | 56.2µM* | 31.6µM* | 2.5%[70.6 µM]
CC[C@H]1CN2CC[C@H]1C[C@@H]2COC(=O)Nc1ccc(C(C)(C)C)cc1 | ? | i | 39.8µM* | 39.8µM* | 6.0%[70.6 µM]
O=C(NC[C@H]1C[C@@H]2CCN1C[C@@H]2CN1CCN(c2ccc(F)cc2)CC1)Nc1ccccc1 | i | 1.5% | ? | -22.7% | -4.9%
Oc1ccc2c3c1O[C@H]1[C@H](N(CCCl)CCCl)CC[C@@]4(O)[C@@H](C2)N(CC2CC2)CC[C@]314 | · | i[11.5 µM] | · | · | ·
COc1cccc(CC(=O)N2[C@H]3CC[C@@H]2c2cnc(C)nc2C3)c1 | i | i | 2.7% | 0.0% | -0.5%
COc1ccc(C(=O)NC[C@H]2C[C@@H]3CCN2C[C@@H]3c2cc(-c3ccc4ccccc4c3)nn2C)cc1 | i | 0.9% | 17.8µM* | ? | 0.6%
Cc1nc(-c2cccs2)cc([C@H]2CN3CC[C@H]2C[C@@H]3COC(=O)NC2CCCCC2)n1 | i | i | 44.7µM* | 44.7µM* | 2.4%
Cn1nc(-c2ccccc2)cc1[C@H]1CN2CC[C@H]1C[C@@H]2CNC(=O)NCc1ccccc1 | i | i | ? | 100µM* | -1.6%[70.6 µM]
CC(C)CN1Cc2ccccc2-n2ccnc2C12CCN(C(=O)c1ccco1)CC2 | i | -8.8% | 44.7µM* | ? | -15.3%
O=C(N[C@H]1CN2CCC1CC2)c1cc2cccc(Cl)c2s1 | · | i | · | · | ·
COc1ccc(OC)c(S(=O)(=O)NC[C@H]2C[C@@H]3CCN2C[C@@H]3c2cc(-c3ccc4ccccc4c3)nn2C)c1 | i | 0.8% | ? | ? | 1.5%
CN1Cc2ccccc2-n2ccnc2C12CCN(C(=O)c1cccc(F)c1)CC2 | i | i | -16.8% | -10.5% | -2.6%
CC(C)CN1Cc2ccccc2-n2ccnc2C12CCN(C(=O)c1cccc(F)c1)CC2 | i | i | 35.5µM* | ? | -18.1%
CC(C)CN1Cc2ccccc2-n2ccnc2C12CCN(C(=O)c1ccn[nH]1)CC2 | i | -9.2% | 39.8µM* | -26.5% | -15.1%
CCOCC(=O)N1CCC2(CC1)c1nccn1-c1ccccc1CN2CC(C)C | i | 3.4% | ? | i | -4.0%
SMILES | FLuc inh | GPT2 inhibitor | HEK cytotox | 3T3 cytotox | hNpr1 antagonist
Cc1nc(-c2ccc(N(C)C)cc2)cc([C@H]2CN3CC[C@H]2C[C@@H]3CNC(=O)C2CC2)n1 | i | 3.3%[88.5 µM] | 70.8µM* | 100µM* | -2.3%[70.6 µM]
C[C@H]1C(=O)O[C@H]2[C@H](O)[C@]34C5OC(=O)[C@]3(O[C@@H]3OC(=O)[C@H](O)C34[C@H](C(C)(C)C)[C@H]5O)C12O (some centres undefined) | · | i | · | · | ·
C=C[C@H]1CN2CC[C@H]1C[C@@H]2CNS(=O)(=O)c1ccc2ccccc2c1 | i | 0.9%[88.5 µM] | 112µM* | ? | 0.8%[70.6 µM]
Cn1nc(-c2ccc(F)cc2)cc1[C@H]1CN2CC[C@H]1C[C@@H]2CNC(=O)NCc1ccccc1 | i | i | 25.1µM* | ? | -16.0%
CC1=CC2OC3CC(O)[C@](C)([C@@]2(C)C(O)C1=O)[C@]31CO1 (some centres undefined) | · | 3.3% | · | · | ·
CC[C@H](C)[C@H](NC(=O)[C@H]1CCCCN1C)C(=O)N(COC(=O)CC(C)C)[C@H](C[C@@H](OC(C)=O)c1nc(C(=O)N[C@@H](Cc2ccc(O)cc2)C[C@H](C)C(=O)O)cs1)C(C)C | · | i[1.22 µM] | · | · | ·
CC(C)CN1Cc2ccccc2-n2ccnc2C12CCN(C(=O)c1ccsc1)CC2 | i | i | ? | ? | -0.3%
Cn1nc(-c2ccc3ccccc3c2)cc1[C@H]1CN2CC[C@H]1C[C@@H]2CNS(=O)(=O)c1ccccc1 | ? | -8.0% | 25.1µM* | ? | -24.3%
c1ccc(Nc2cc3c(cn2)CN(CC2CC2)CCN3)cc1 | 35.5µM* | 4.5%[88.5 µM] | 35.5µM* | ? | 4.4%[70.6 µM]
CC[C@H]1CN2CC[C@H]1C[C@@H]2CNC(=O)Nc1ccc(Br)cc1 | i | -3.5%[88.5 µM] | 3.2%[172 µM] | -13.3%[174 µM] | 6.5%[70.6 µM]
CCOC(=O)[C@@H]1[C@H]2c3ccccc3N(CCOC)C(=O)[C@H]2N(C(=O)CC(C)C)[C@@H]1c1ccccc1 | · | · | 39.8µM* | ? | ·
CCN(CC)C[C@H]1CN2CC[C@H]1C[C@@H]2CNS(=O)(=O)c1ccc(Cl)cc1 | i | i | ? | 70.8µM* | 1.8%[70.6 µM]
COc1cc2c(cc1CCc1ccccc1)N(C(=O)c1ccnn1C)CC21CCN(C(C)=O)CC1 | i | -1.1% | ? | ? | 2.1%
COc1cc2c(cc1OCc1ccccc1)N(C(=O)c1ccncc1)CC21CCN(C)CC1 | i | 4.0% | ? | -25.9% | 1.4%
O=C(NC[C@H]1C[C@@H]2CCN1C[C@@H]2CN1CCC(Cc2ccccc2)CC1)c1ccccc1 | i | 1.8%[88.5 µM] | 25.1µM* | 25.1µM* | 0.1%[70.6 µM]
COc1cc2c(cc1CCc1ccccc1)N(C(=O)c1c[nH]c3ccccc13)CC21CCN(C(C)=O)CC1 | i | -11.9% | 25.1µM* | 22.4µM* | -19.0%
